Screening data as filed in PubChem BioAssay.
Compounds with a hit are over-represented: about 12% of the library has one in this group of screens.
AmpC detergent = qHTS Inhibitors of AmpC Beta-Lactamase (assay with detergent). P00811. AmpC hydrolysis of nitrocefin, absorbance 480 nm, 0.01% Triton. Potency, µM (highest dose often 114 µM), for inactives: at the highest dose activity change, negative = inhibition, actives largely listed as inhibitors. hit rate 0.041% among 370,000;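 note: 0% = no-compound wells and -100% = no-enzyme wells; nearly all actives have a fitted effect of over 25% in size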
Target sequence (P00811 whole entry, looked up): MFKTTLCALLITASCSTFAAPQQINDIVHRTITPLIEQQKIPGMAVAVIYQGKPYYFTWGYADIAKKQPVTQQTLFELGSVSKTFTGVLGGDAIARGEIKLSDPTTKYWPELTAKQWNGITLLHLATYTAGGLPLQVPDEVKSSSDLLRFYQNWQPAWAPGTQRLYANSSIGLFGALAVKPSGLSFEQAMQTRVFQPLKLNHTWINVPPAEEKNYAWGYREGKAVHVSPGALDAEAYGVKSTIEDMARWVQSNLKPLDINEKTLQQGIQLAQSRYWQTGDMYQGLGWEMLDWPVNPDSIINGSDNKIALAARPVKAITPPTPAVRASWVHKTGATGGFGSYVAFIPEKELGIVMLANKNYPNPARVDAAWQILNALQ
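20 mM phosphate pH 7.0 + 0.01% (detergent screen) or 0.0001% Triton X-100; 5.3 nM AmpC reagent; cpd preinc 15 min RT; nitrocefin (800 uM stock) to start; A480 q20 s × 4 min; Activity was normalised to no-enzyme and no-compound control wells.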
Pf growth 96h = Primary qHTS for delayed death inhibitors of the malarial parasite plastid, 96 hour incubation. AID 504834, 2011. P. falciparum luciferase reporter growth, 96 h. hit rate 6.9% among 320,000. Potency, µM (highest dose often 28.7 µM), without a hit: top-dose activity change, negative = inhibition, hits mostly inhibitors; note: % is set by controls: 0 for no effect and ±100 for the full control effect
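96 h incubation, 37 C, 5% CO2, of luciferase-reporter P. falciparum-infected RBCs (2% hematocrit, 0.05% parasitemia final) with test compounds; endpoint luminescence.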
Pf growth 48h = Primary qHTS for delayed death inhibitors of the malarial parasite plastid, 48 hour incubation; Potency, µM (titrated, usually from 28.7 µM), for inactives: at the top dose activity change, negative = inhibition, usual class: inhibitors; AID 504832, 2011; hit rate 5.9% among 310,000; P. falciparum luciferase growth in erythrocytes, 48 h; note: % is set by controls: 0 for no effect and ±100 for the full control effect
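Luciferase-expressing parasites in RBCs, 2% Hct / 0.1% parasitemia final; RPMI 1640 + 0.5% Albumax; 37 C, 5% CO2, one generation; luminescence read-out, lower signal = inhibition.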
SARS PLP yeast = qHTS of Yeast-based Assay for SARS-CoV PLP; S. cerevisiae expressing SARS-CoV PLpro, growth rescue; Potency, µM (doses to about 32.9 µM), for the others: at the highest dose activity, positive = growth rescue, actives largely listed as activators; hit rate 0.19% among 330,000; AID 485353, 2010; calls by dose curve; note: 0% is about no effect; nearly all actives have a fitted effect of over 55% in size
Sm TGR block = qHTS Assay for the Inhibitors of Schistosoma Mansoni Peroxiredoxins | purified TGR, DTNB reduction, TNB absorbance 405 nm | Potency, µM (series often up to 114 µM), for the others: at the highest dose activity change, negative = inhibition, most hits filed as inhibitors | hit rate 3% among 360,000 | Schistosoma mansoni thioredoxin glutathione reductase (TGR), Q962Y6; note: % is set by controls: 0 for no effect and ±100 for the full control effect; nearly all actives have a fitted effect of over 60% in size
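Kinetic colorimetric format: TGR-catalysed, NADPH-driven DTNB reduction monitored via TNB absorbance. Enzyme dispensed at 20 nM; compound exposure 15 min at room temperature before reaction start.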
AmpC no deterg = qHTS Inhibitors of AmpC Beta-Lactamase (assay without detergent); AID 485341, 2010; Potency, µM (doses to about 57.1 µM), for inactives: top-dose activity change, negative = inhibition, most hits filed as inhibitors; hit rate 0.52% among 330,000; AmpC nitrocefin hydrolysis, absorbance 480 nm, 0.0001% Triton;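 note: plate controls were no compound for no effect and no enzyme for full effect; nearly all actives have a fitted effect of over 20% in size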
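20 mM phosphate pH 7.0 + 0.01% (detergent screen) or 0.0001% Triton X-100; 5.3 nM AmpC reagent; cpd preinc 15 min RT; nitrocefin (800 uM stock) to start; A480 q20 s × 4 min; Activity was normalised to no-enzyme and no-compound control wells.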
* marks the source's active call; other numbers are inactive results; ? = inconclusive; . = no result shown. Unless noted, calls come from the whole dose curve; as a rule, active = well fitted curve in the direction sought with a large enough effect; inconclusive = small, poorly fitted or top-dose-only effect, or another doubt; inactive = no such curve, though single readings can be large; an effect the other way counts as inactive or inconclusive. Potency is the fitted concentration of half-maximal effect.

SMILES	AmpC detergent	Pf growth 96h	Pf growth 48h	SARS PLP yeast	Sm TGR block	AmpC no deterg
CC1CN(C(=O)c2cccc(C(=O)N3CC(C)OC(C)C3)c2)CC(C)O1 (configuration not stated)	-3.2%	14.7µM*	12.7%	1.0%	7.4%	-11.1%
O=[N+]([O-])c1cccc(-c2cn3nc(-c4ccccc4)c(-c4ccccc4)nc3n2)c1	4.2%	?	9.28µM*	-0.6%	9.0%	-22.5%
COc1ccc(C2=NN3C(C2)c2ccccc2OC32C(=O)N(C)c3ccccc32)cc1 (configuration not stated)	1.3%	-4.2%	?	-12.7%	39.8µM*	-30.2%
COc1ccccc1N1CCN(C(=O)c2ccc3c(=O)n(Cc4ccc5c(c4)OCO5)c(=O)[nH]c3c2)CC1	0.0%	?	1.47µM*	11.3%	-5.1%	90.8%
CCC(C(=O)NC1CCCCCC1)n1nc(C)c2c(C)n(-c3ccccc3)nc2c1=O (configuration not stated)	1.1%	10.4µM*	?	0.0%	-3.2%	-0.4%
COc1ccc(C(=O)C[n+]2cccc(C)c2C)cc1[N+](=O)[O-]	-2.7%	6.2%	7.38µM*	-0.1%	-2.7%	8.9%
CC(NC(=O)c1cc(-c2ccc3c(c2)OCO3)nc2ccccc12)C(C)(C)C (configuration not stated)	3.2%	?	.	-3.6%	-1.5%	-21.9%
Cc1ccc(NC(=O)C2CCN(S(C)(=O)=O)CC2)c(C)c1	-6.5%	?	-3.0%	-9.4%	-5.8%	-23.6%
COc1ccc(C(=O)NC2CCN(CC(=O)Nc3c(C)cccc3C)CC2)cc1OC	-3.8%	10.4%	-20.6%	2.3%	100µM*	-0.8%
COc1ccccc1C(=O)Nc1ccc(S(=O)(=O)Nc2ncccn2)cc1	15.5%	.	.	.	5.2%	.
CCOc1ccc(CNC(=O)Cn2c(=O)c3cccn3c3cccnc32)cc1	14.4%	.	.	.	-1.5%	.
CC(C)N(CCCNC(=O)c1ccc(N2CCCC2=O)cc1)Cc1ccccc1	5.8%	1.31µM*	-4.5%	-7.2%	2.2%	-30.8%
CC(=O)NCCn1c(SCC(=O)NCc2ccco2)nc2ccccc2c1=O	0.5%	4.65µM*	5.9%	4.0%	-13.8%	-11.1%
Cc1cccc(-c2nnc(SCC#N)n2Cc2ccccc2)c1	2.3%	?	.	0.8%	4.7%	-2.4%
CCNS(=O)(=O)c1cc(OC)ccc1OC	?	?	.	-0.6%	3.4%	-7.5%
Cc1cc(C)c(NC(=O)Nc2ccccc2)c(C)n1	-2.2%	-8.6%	-7.7%	3.1%	?	-21.6%
CN(CC(=O)Nc1ccc(N2CCOCC2)cc1)Cc1c(O)ccc2ccccc12	-1.7%	13.4%	5.3%	-11.1%	0.398µM*	-3.5%
COc1ccc(Br)c(C(=O)OCC(=O)NC2CCCCCC2)c1	-10.4%	?	?	1.1%	-1.2%	1.5%
Fc1ccc(-n2cc(-c3ccccc3)c3c(NN4CCOCC4)ncnc32)cc1	?	?	14.7µM*	-1.1%	-1.5%	233.4%
CCC(C)[C@H](NC(=O)N1CCn2c1nc1ccccc12)C(=O)NCCc1ccc(OC)c(OC)c1 (some centres not stated)	?	?	-21.8%	7.8%	-6.1%	140.6%
CCCn1c(SCC(=O)c2cc(C)n(-c3ccc4c(c3)OCO4)c2C)n[nH]c1=O	-7.2%	?	-6.8%	9.2%	-17.2%	-0.4%
COc1ccccc1/C=N/n1c(N)c(S(=O)(=O)c2cccs2)c2nc3ccccc3nc21	?	.	6.57µM*	4.1%	1.2%	-46.8%
CCc1ccccc1NC(=O)CSc1nnc(COc2ccccc2Cl)o1	15.1%	.	.	.	-0.8%	.
COC(=O)c1cc(S(=O)(=O)NCc2ccccc2Cl)c[nH]1	-8.7%	2.62µM*	31.9%	3.8%	-20.0%	-22.9%
CCc1cc2ccc(C)cc2nc1SCC(=O)NNC(=O)c1ccco1	-17.4%	4.65µM*	16.9%	2.3%	6.1%	-24.0%
SMILES	AmpC detergent	Pf growth 96h	Pf growth 48h	SARS PLP yeast	Sm TGR block	AmpC no deterg
Cc1sc(NC(=O)c2ccco2)c(CN2CCN(Cc3ccccc3)CC2)c1C	-9.7%	?	9.28µM*	-1.9%	-19.7%	37.9%
CN(C)c1ccc(C(CNC(=O)c2ccc(C(C)(C)C)cc2)N2CCOCC2)cc1 (configuration not stated)	16.2%	.	.	.	-0.9%	.
CCN(CC)c1ccc2cc(C(N)=O)c(=N)oc2c1	-4.3%	33.1%	34.8%	0.5%	.	-5.1%
Cc1nn(CC(=O)NCCCN2CCC(N3CCCCC3)CC2)c(=O)c2cc(-c3ccccc3)nn12	-4.0%	?	?	-5.8%	0.1%	0.3%
COc1ccccc1S(=O)(=O)Cc1ccc(C(=O)NCc2ccccc2)o1	?	?	-0.1%	-4.0%	-13.6%	-12.3%
COc1ccc(S(=O)(=O)N(C)C)cc1NC(C)C(=O)Nc1cccc(C#N)c1 (configuration not stated)	-0.4%	?	2.94µM*	-0.3%	-10.8%	-29.1%
COc1ccc2nc(NC(=O)/C=C/c3ccc4c(c3)OCO4)sc2c1	?	1.85µM*	-0.9%	-8.4%	-12.2%	-18.1%
Fc1ccc(-c2csc3[n+]2CCS3)cc1	?	4.15µM*	10.4µM*	-33.0%	-8.2%	-11.7%
Fc1cccc(Cl)c1C1Nc2cccc3cccc(c23)N1	2.2%	-2.1%	?	3.9%	?	-31.2%
COc1ccc(-c2nc(CN3CCN(C(=O)c4ccco4)CC3)c(C)o2)c(OC)c1C	1.5%	53.0%	7.38µM*	-1.3%	?	150.3%
CCC(Sc1nc2ccccc2c2nc(-c3ccccc3)nn12)C(=O)Nc1cccc(OC)c1 (configuration not stated)	8.0%	.	.	.	1.6%	.
CC(C)(C)c1ccc(-n2ncc3c2CCCC3NC(=O)CN2CCCC2=O)cc1 (configuration not stated)	-14.4%	13.1µM*	18.2%	-0.1%	0.6%	146.0%
Cc1cccc(N2CCN(Cc3nnc(-c4ccc5c(c4)OCO5)o3)CC2)c1C	-6.6%	.	.	.	-2.9%	.
CCN(CC)S(=O)(=O)c1ccc(N2CCOCC2)c(NC(=O)CC23CC4CC(CC(Br)(C4)C2)C3)c1	-2.3%	10.4µM*	-19.6%	?	-9.1%	-4.1%
CCCn1c(N)c(C(=O)CSc2nc(C3CC3)n(-c3ccccc3)n2)c(=O)[nH]c1=O	.	.	.	1.1%	.	-6.1%
